G9a block – G9a (human) methyltransferase inhibition; 350,000 compounds, 8.8% hits; Potency, µM (doses to about 102 µM), for the others: at the highest dose activity, negative = inhibition, most hits filed as inhibitors; Q96KQ7; G9a H3K9 monomethylation, AlphaScreen, 2 h; AID 504332; also: % is scaled to controls: 0 for no effect and ±100 for the full control effect; nearly all actives have a fitted effect of over 75% in size
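Enzyme 20 nM + cpd, 15 min RT; add b-H3K9 pep 500 nM / SAM 20 uM; 2 h RT; anti-H3K9me1 Ab 0.5 ug/mL + SA donor / anti-rabbit acceptor beads 20 ug/mL each, 10 min; AlphaScreen read.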
HP1b binding inh – inhibitors of HP1-beta chromodomain binding to methylated histone tails; P83916; Potency, µM (highest dose often 114 µM), inactives show top-dose activity change, negative = inhibition, most hits filed as inhibitors; AlphaScreen HP1-beta / biotin-H3K9me3 peptide binding; 390,000 compounds, 0.56% hits; AID 540317; also: nearly all actives have a fitted effect of over 70% in size
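Compound inhibition of the preformed complex between 50 nM HP1-beta and 50 nM biotinylated H3K9me3 peptide was read by AlphaScreen. Buffer was PBS pH 7.4 with 0.01% Tween-20. Incubations ran 30 min at room temperature, with 10 ug/mL donor/acceptor beads.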
GLS inh – blocks human kidney-isoform glutaminase activity | O94925 | GLS enzymatic activity, qHTS titration | Potency, µM (series often up to 45.5 µM), without a hit: at the highest dose activity change, negative = inhibition, most hits filed as inhibitors | 410,000 compounds, 0.21% hits | AID 624170; also: % is scaled to controls: 0 for no effect and ±100 for the full control effect
Target sequence (O94925 whole entry, looked up, canonical isoform): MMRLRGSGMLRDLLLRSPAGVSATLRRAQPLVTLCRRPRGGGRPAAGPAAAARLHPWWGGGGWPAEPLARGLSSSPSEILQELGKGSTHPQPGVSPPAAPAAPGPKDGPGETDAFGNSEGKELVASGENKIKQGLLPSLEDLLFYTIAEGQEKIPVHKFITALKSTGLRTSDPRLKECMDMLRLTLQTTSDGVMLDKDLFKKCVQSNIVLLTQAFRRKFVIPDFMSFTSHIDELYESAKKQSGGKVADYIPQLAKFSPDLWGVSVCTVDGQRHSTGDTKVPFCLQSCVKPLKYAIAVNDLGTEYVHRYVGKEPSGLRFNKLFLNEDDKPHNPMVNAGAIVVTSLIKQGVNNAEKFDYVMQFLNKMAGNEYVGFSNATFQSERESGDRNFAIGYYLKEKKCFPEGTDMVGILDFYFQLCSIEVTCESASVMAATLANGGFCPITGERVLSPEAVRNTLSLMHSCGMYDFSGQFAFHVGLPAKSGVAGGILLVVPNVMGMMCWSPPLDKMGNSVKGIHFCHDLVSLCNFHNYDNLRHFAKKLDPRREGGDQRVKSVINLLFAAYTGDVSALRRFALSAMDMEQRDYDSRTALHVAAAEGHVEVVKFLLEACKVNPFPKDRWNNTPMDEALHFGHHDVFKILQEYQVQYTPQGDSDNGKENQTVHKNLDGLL
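Coupled fluorescence readout: glutamate oxidase/HRP/Amplex Red detect glutamate formed by hKGA from L-glutamine (1 mM solution added). Buffer 45 mM KH2PO4 pH 8.2, 0.02% Tween-20; reads at t0 and 30 min RT.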
BAZ2B block – blocks human BAZ2B; AID 504333; AlphaScreen BAZ2B-H3K14Ac peptide displacement; Q9UIF8; 360,000 compounds, 4.4% hits; Potency, µM (doses to about 114 µM), for the others: at the highest dose activity change, negative = inhibition, actives largely listed as inhibitors; also: % is scaled to controls: 0 for no effect and ±100 for the full control effect; nearly all actives have a fitted effect of over 60% in size
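Complex of BAZ2B and biotin-H3K14Ac (50 nM apiece) forms over 30 min at RT, then faces library compounds up to 110 uM for another 30 min; AlphaScreen beads added, 20 min dark incubation, luminescence read.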
JMJD2A Tudor inh – inhibitors of human JMJD2A Tudor domain. AlphaScreen JMJD2A-Tudor / H3K4me3 peptide binding. Potency, µM (highest dose often 114 µM), for the others: at the highest dose activity change, negative = inhibition, actives largely listed as inhibitors. O75164. 390,000 compounds, 4.4% hits; also: % is scaled to controls: 0 for no effect and ±100 for the full control effect; nearly all actives have a fitted effect of over 50% in size
Numbers without * were called inactive; ? = inconclusive; . = no result shown; ! = not confirmed by another sample; [ ] = another dose, or the depositor's remark. The list is not random: actives were taken first. Their share in the collection is about 10%. Calls follow the shape of the dose curve; as a rule, active = well fitted curve in the direction sought with a large enough effect; inconclusive = small, poorly fitted or top-dose-only effect, or another doubt; inactive = no such curve, though single readings can be large; an effect the other way counts as inactive or inconclusive. Potency is read from the fitted curve at half-maximal effect.

SMILES	G9a block	HP1b binding inh	GLS inh	BAZ2B block	JMJD2A Tudor inh
COc1ccc(OCC(=O)N(Cc2cccc(OC)c2)C2CCS(=O)(=O)C2)cc1 (stereo not given)	-2%[59 µM]	5%	0%	-11%	-21%
O=C(CCCn1c(=O)c2ccccc2n(Cc2ccc(F)cc2Cl)c1=O)NCCc1ccc(Cl)cc1	-4%[59 µM]	47%	-2%	11%	0%
NC(=O)CC(NC(=O)c1cccc(Br)c1)c1ccc(N2CCCCCC2)c([N+](=O)[O-])c1 (stereo not given)	.	-9%	-2%	?	?
CCn1ccc2cc(S(=O)(=O)N3CCCN(C(=O)Nc4ccc(C)c(F)c4)CC3)ccc21	-1%[59 µM]	11%[57 µM]	-8%	-16%	-19%
CCN1CCCC1CNc1ncnc2c1[nH]c1ccc(Cl)cc12 (stereo not given)	50µM*	15%	16%	-1%	-20%
Cc1cccc(-c2ccc3ncnc(NCc4cccc(F)c4)c3c2)c1	-45%[12.7 µM]	.	.	3%	.
COc1ccc(CC(=O)N/N=C/c2cccn2-c2ccc([N+](=O)[O-])cc2)cc1OC	?	?	9%	40µM*	45µM*
Cc1ccc(-c2nc(C#N)c(NCc3cccc4c3OCO4)o2)cc1	10µM*	?	5%	?	?
O=[N+]([O-])c1ccc(-c2cnc(NO)nc2)cc1	7.9µM*	38%	?	5%	?
CCN(CC)C(=O)Cn1c(=O)n(-c2ccc(Cl)c(Cl)c2)c(=O)c2c(C)c(C(=O)N(CC)CC)sc21	-2%[59 µM]	-5%	-5%	-2%	-13%
COc1ccc2c(c1)c1ccc3c(c1n2C)C(=O)C=CC3=O	1.8µM*	6.3µM*	-2%	?	40µM*
CCCn1c(N2CCN(C(=O)N3CCCCC3)CC2)nc2ccccc21	50µM*	15%	1%	?	-12%
COc1cccc(NC(=O)CN(C)C(=O)C2CCN(C(=O)c3ccccc3C)CC2)c1	-2%	12%	-3%	10%	-11%
C[C@]12CC[C@@H]3c4ccc(O)cc4CC[C@H]3[C@@H]1CC[C@@H]2O	20µM*!	24%	2%	-36%	-24%
O=C(CSc1nc(=O)[nH]c2c1CCC2)NCc1ccc(Cl)cc1	10%[59 µM]	27%	7%	5%	6%
CN(C)C(=S)NC(=NCc1ccc([N+](=O)[O-])cc1)c1ccccc1	71µM*	56%	-12%	-17%	-15%
Cc1cnc2c(c1SCC(=O)Nc1ccc(F)cc1F)c(=O)n(C)c(=O)n2C	2%[59 µM]	50%	1%	-34%	2%
CC(C)C[C@@H](CNCC(=O)[C@H](CC(C)C)NC(=O)c1[nH]cnc1C(=O)N[C@@H](C)CN)NC(=O)c1nc[nH]c1C(=O)N[C@@H](C)C(=O)O	.	29%	-3%	.	-3%
c1ccc2c(c1)[nH]c1nc(SCCN3CCOCC3)nnc12	3.5µM*	18%	7%	6%	79µM*
CCCC1=C/C(=C/c2ccc(-c3ccccc3OC)o2)C(=O)O1	28µM*	-28%	-11%	40µM*	?
Cc1cc(S(=O)(=O)c2ccc(Cl)cc2)nc(S(=O)(=O)c2ccc(Cl)cc2)c1C#N	.	.	6%	.	.
O=[N+]([O-])c1cc(-c2n(-c3ccccn3)c3ccccc3[n+]2-c2ccccn2)ccc1Cl	50µM*	-7%	-8%	45µM*	-34%
OCc1c[nH]c2ccccc12	13µM*!	43%	4%	-11%	-29%
O=C1NC(=S)S/C1=C\C=C\c1ccc([N+](=O)[O-])o1	.	?	2%	11µM*	16µM*
COc1cc(Cl)c(C)cc1NC(=O)CC(c1ccc(F)cc1)N1Cc2ccccc2C1=O (stereo not given)	-11%[59 µM]	12%	-6%	-32%	-10%
SMILES	G9a block	HP1b binding inh	GLS inh	BAZ2B block	JMJD2A Tudor inh
CCCCN(CC)CCCNC(=S)Nc1ccc2nc3n(c(=O)c2c1)CCCCC3	45µM*	13%	-13%	3%	-14%
Cc1ccc(-c2csc(NCCn3c(-c4ccncc4)nc4ccccc43)n2)cc1	20µM*	6%	1%	-37%	-23%
C=CCNc1nc(Nc2ccc(OC)c(OC)c2)c2sc(-c3ccccc3)cc2n1	.	.	7%	.	.
CC/C(=C/c1sc2ccccc2[n+]1CC)SC	-19%[59 µM]	31%	-3%	?	25µM*
CCOC(=O)c1c(C)[nH]c(C(=O)COC(=O)COc2ccccc2C=O)c1C	-3%[59 µM]	-13%	?	-36%	45µM*
COc1ccc(C2Nc3ccc(Cl)cc3C(=O)N2Cc2ccccc2)cc1COc1ccc(NC(C)=O)cc1 (stereo not given)	.	.	.	.	56µM*
Cc1nc2cccnc2n1C1CCN(S(C)(=O)=O)CC1	8%[59 µM]	19%	-3%	1%	-13%
COc1ccccc1CNC(=O)CSc1ncc(S(=O)(=O)c2ccc(C)c(Cl)c2)c(=O)[nH]1	-16%[59 µM]	27%[57 µM]	3%	2%	-12%
CCCCOC(=O)Nc1ccc(C(N)=O)cc1	7%[59 µM]	27%	11%	-18%	2%
O=C(CCN1CCOCC1)N/N=C/c1cc(Br)cc(Br)c1O	.	28%	11%	56µM*	?
CCOC(=O)C1=C(C)N=c2sc(=C(C)C)c(=O)n2C1c1ccc(N(C)C)cc1 (stereo not given)	.	-9%	16%	.	89µM*
CC1CN(S(=O)(=O)c2cc(C(=O)N(C)Cc3cccs3)ccc2Cl)CC(C)O1 (stereo not given)	.	16%	7%	.	-19%
Cc1cccc(C)c1Nc1c(-c2cccs2)nc2ncccn12	-28%[59 µM]	-7%	3%	?	-10%
COc1ccc(N/N=C(\C#N)C(=N)N2CCCCC2)cc1	.	27%	3%	-37%	-33%
COc1cccc(-c2ccc(NC(=O)C3CCCN(Cc4cnn(C)c4)C3)cc2)c1 (stereo not given)	31%[59 µM]	24%	-7%	?	-11%
CCOC(=O)c1c(NC(=S)Nc2ccccc2)sc2c1CCCCC2	?	-10%	8%	-22%	-13%
COc1ccc(C2C3=C(N=C4SCC(=O)N42)c2ccccc2CC3)cc1 (stereo not given)	50µM*	1%	4%	12%	-35%
Cc1ccc(Nc2nc(-c3sc(NC(=O)c4ccco4)nc3C)cs2)cc1	?	-16%	8%	?	?
Fc1cccc(CNc2ncnc3ccc(-c4cccnc4)cc23)c1	-5%[12.7 µM]	.	.	8%	.
CC(=O)N1c2ccccc2Sc2ccccc21	12%	16%	3%	6%	-5%
Cc1cc(Cl)c2oc(C(=O)N3CCCCC3CCN3CCCC3=O)c(C)c2c1 (stereo not given)	.	18%	1%	50µM*	-15%
O=S1(=O)CC(N2CC=CC2)CN1Cc1cn(Cc2ccc(Cl)cc2)nn1 (stereo not given)	.	.	9%	.	.
